From PubChem BioAssay (NCATS)
Results filed as inconclusive are left out. The source made the active and inactive calls. Unless noted, calls come from the whole dose curve; as a rule, active = well fitted curve in the direction sought with a large enough effect; inconclusive = small, poorly fitted or top-dose-only effect, or another doubt; inactive = no such curve, though single readings can be large; an effect the other way counts as inactive or inconclusive.

Assays:
[1] = Cellular Toxicity (caspase-3) Jurkat (AID 655);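 note: cells exposed to compound for 16 h at 37 °C before reading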
In short: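 Jurkat cells (5000/well) in complete medium were treated with compounds for 16 hr at 37 °C, then Caspase-Glo 3/7 luminescence was read after 20 min at room temperature. Data normalized to DMSO (basal) and 100 uM tamoxifen (100%); AC50 from Hill fit.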

[2] = Cellular Toxicity (caspase-3) SHSY5Y (AID 657);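 note: cells exposed to compound for 16 hours at 37 °C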
In short: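 SH-SY5Y human neuroblastoma cells (1500/well) were treated with compounds for 16 h at 37 °C, then Caspase-Glo 3/7 luminescence was read after 1 h at room temperature. Data normalized to DMSO and 10 uM staurosporine; AC50 from Hill fits.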

[3] = Cellular Toxicity (caspase-3) BJ (AID 658);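 note: cells exposed to compound for 16 hours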
In short: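 Caspase-Glo 3/7 luminescence, read 1 hr after reagent at room temperature, in normal BJ fibroblasts exposed 16 hours at 37 °C. AC50 values from Hill-equation concentration-response, scaled between DMSO basal and 10 uM staurosporine as 100%.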

[4] = Cellular Toxicity (caspase-3) MRC-5 (AID 659); details: Potency: caspase-3 activation
In short: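 Luminescent Caspase-Glo 3/7 read-out (1 h, room temperature) after a 16 h, 37 °C compound exposure of MRC-5 lung fibroblasts at 1500 cells/well. Concentration-response AC50 from Hill equation; 0% DMSO, 100% 10 uM staurosporine.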

[5] = Cellular Toxicity (caspase-3) Mesangial (AID 660);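 note: combined caspase 3 and 7 activity read by Caspase-Glo luminescence; cells exposed to compound for 16 h before the caspase read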
In short: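 Caspase 3/7 activation measured by Caspase-Glo 3/7 luminescence (20 min, room temperature) following 16 h exposure of mesangial cells (1000/well); AC50 from Hill-equation fit, normalized to DMSO and 100 uM tamoxifen.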

[6] = Cellular Toxicity (caspase-3) SK-N-SH (AID 661);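 note: cells exposed to compound for 16 hours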
In short: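 Caspase 3/7 activation was read by luminogenic substrate cleavage after 16 hour treatment of SK-N-SH cells. Signal was scaled between DMSO and 10 uM staurosporine, and concentration-response data were fitted with the Hill equation for AC50.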

[7] = Cellular Toxicity (caspase-3) H-4-II-E (AID 663); details: Potency: caspase-3 activation;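 note: cells exposed to compound for 16 hr before readout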
In short: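 Caspase 3/7 activation measured by luminescent aminoluciferin substrate cleavage after 16 hr compound treatment of H-4-II-E cells in complete medium. Increase normalized between DMSO (basal) and 100 uM tamoxifen (100%); Hill-equation AC50 from concentration-response.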

[8] = Cellular Toxicity (caspase-3) Hek293 (AID 664);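 note: cells exposed to compound for 16 h at 37 °C before readout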
In short: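 Concentration-response qHTS: caspase 3/7 activation measured by luminescent aminoluciferin substrate cleavage after 16 h compound exposure of Hek 293 cells. AC50 from Hill equation, with DMSO as basal and 100 uM tamoxifen as 100%.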

[9] = Cellular Toxicity (caspase-3) N2a (AID 665); details: Potency: caspase-3 activation;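 note: compound exposure lasted 16 h at 37 °C before readout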
In short: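 Caspase-3/7 activation measured as luminescence from Caspase-Glo reagent (1 h, room temperature) after 16 h compound exposure of mouse N2a cells. AC50 values from Hill-equation concentration-response, scaled between DMSO and 10 uM staurosporine.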

[10] = Cellular Toxicity (caspase-3) NIH 3T3 (AID 666)
In short: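 Caspase-Glo 3/7 luminescence reported caspase activation in 1000 NIH 3T3 cells/well after 16 h compound exposure at 37 C. DMSO set basal and 100 uM tamoxifen set 100% stimulation; concentration-response modeled with the Hill equation for AC50.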

[11] = Cellular Toxicity (caspase-3) Renal Proximal Tubule (AID 667);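 note: cells exposed to compound for 16 hours at 37 °C before detection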
In short: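 Primary rat proximal tubule cells, 1000/well, 5 h plating at 37 °C, then compound 16 h at 37 °C. Caspase-Glo 3/7 reagent, 1 h RT, luminescence. Normalized to DMSO (basal) and 10 uM staurosporine (100%); Hill-fit AC50.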

[12] = target: Cytochrome P450 3A4 (Homo sapiens) (UniProt P08684); assay: qHTS Assay for Inhibitors and Substrates of Cytochrome P450 3A4 (AID 884); note: series mostly up to about 57 µM; nearly all actives have a fitted effect of over 50% in size
In short: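 Luminescent readout of luciferin produced by CYP3A4 (20 nM) dealkylation of Luciferin-PPXE, 25 uM (its KM). NADPH-driven reaction ran 60 min at RT after 10 min compound preincubation; data scaled to 57 uM ketoconazole as 100% inhibition.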

[13] = Confirmation and Secondary Assay for Modulators of Hemoglobin Beta Chain Splicing at IVS2 654 locus (AID 910);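 note: HeLa cells stably carrying EGFP split by mutant beta-globin IVS2-654 intron; per-well total GFP intensity by laser scanning cytometry after 2-day treatment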
In short: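 Readout: per-well total peak green fluorescence (488 nm ex, 500–520 nm em) from objects 5–250 µm, reflecting correct splicing of an EGFP-654 reporter. Compounds were applied for 2 days at 37 °C to overnight-plated HeLa EGFP-654 cells; controls were DMSO and 500 nM IVS2-654 PNA.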

[14] = target: 3',5'-cyclic-AMP phosphodiesterase 4B (Homo sapiens) (UniProt Q07343); assay: qHTS Assay for Inhibitors of PDE-IV (AID 607; active = well fitted activation curve with a large enough effect in the main read-out, with a control signal flat, not every such curve was filed as active)
In short: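 Live HEK293 cells with a modified cyclic nucleotide-gated (CNG) channel report intracellular cAMP via membrane-potential dye fluorescence (ex 535/em 590 nm). Endogenous PDE-IV was targeted. Compounds were tested at up to 22.9 uM final; RO 20-1724 100 uM served as control.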

[15] = target: Cytochrome P450 3A4 (Homo sapiens) (UniProt P08684); assay: qHTS Assay for Activators of Cytochrome P450 3A4 (AID 885); note: nearly all actives have a fitted effect of over 65% in size
In short: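 Using 20nM recombinant human CYP3A4 in potassium phosphate (200mM), substrate Luciferin-PPXE at 25uM, luminescent luciferin detection followed a 60-min RT NADPH reaction; data scaled to 57 uM ketoconazole.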

[16] = target: Cytochrome P450 2D6 (Homo sapiens) (UniProt P10635); assay: qHTS Assay for Inhibitors and Substrates of Cytochrome P450 2D6 (AID 891); note: potency is the fitted concentration of half-maximal effect; nearly all actives have a fitted effect of over 60% in size
In short: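 Luminescent read-out of luciferin formed by 5 nM human CYP2D6 demethylating 30 uM Luciferin-ME EGE (Km level) over 60 min at room temperature after NADPH regeneration addition. Data normalized to full inhibition by 1.43 uM quinidine.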

[17] = target: Guanine nucleotide-binding protein G(i) subunit alpha-1 (Homo sapiens) (UniProt P63096); assay: qHTS Assay for Inhibitors of RGS12 GoLoco Motif Activity (Green Fluorophore) (AID 879);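 note: negative values mean loss of peptide binding seen as reduced polarization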
In short: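 A drop in FITC polarization marked displacement of the FITC-tagged RGS12 GoLoco peptide (10 nM) from Gαi1 (50 nM). Compounds were incubated 10 min at room temperature in Tris pH 7.5 buffer containing 150 mM NaCl, 0.1 mM GDP and 0.05% NP40; unlabeled peptide titration served as control.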

[18] = target: Cytochrome P450 2C9 (Homo sapiens) (UniProt P11712); assay: qHTS Assay for Inhibitors and Substrates of Cytochrome P450 2C9 (AID 883); note: nearly all actives have a fitted effect of over 60% in size
In short: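 Luminescent read-out of deoxyluciferin hydroxylation, normalized to 57uM sulphaphenazole (AC100). Reaction: 10nM enzyme, 100uM Luciferin-H (equal to KM), 25mM KPO4, 10 min compound preincubation, then 60 min with NADPH regeneration, both at 37C.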

Measured: Potency

Chain of 3',5'-cyclic-AMP phosphodiesterase 4B (Homo sapiens) (Q07343 whole entry, looked up): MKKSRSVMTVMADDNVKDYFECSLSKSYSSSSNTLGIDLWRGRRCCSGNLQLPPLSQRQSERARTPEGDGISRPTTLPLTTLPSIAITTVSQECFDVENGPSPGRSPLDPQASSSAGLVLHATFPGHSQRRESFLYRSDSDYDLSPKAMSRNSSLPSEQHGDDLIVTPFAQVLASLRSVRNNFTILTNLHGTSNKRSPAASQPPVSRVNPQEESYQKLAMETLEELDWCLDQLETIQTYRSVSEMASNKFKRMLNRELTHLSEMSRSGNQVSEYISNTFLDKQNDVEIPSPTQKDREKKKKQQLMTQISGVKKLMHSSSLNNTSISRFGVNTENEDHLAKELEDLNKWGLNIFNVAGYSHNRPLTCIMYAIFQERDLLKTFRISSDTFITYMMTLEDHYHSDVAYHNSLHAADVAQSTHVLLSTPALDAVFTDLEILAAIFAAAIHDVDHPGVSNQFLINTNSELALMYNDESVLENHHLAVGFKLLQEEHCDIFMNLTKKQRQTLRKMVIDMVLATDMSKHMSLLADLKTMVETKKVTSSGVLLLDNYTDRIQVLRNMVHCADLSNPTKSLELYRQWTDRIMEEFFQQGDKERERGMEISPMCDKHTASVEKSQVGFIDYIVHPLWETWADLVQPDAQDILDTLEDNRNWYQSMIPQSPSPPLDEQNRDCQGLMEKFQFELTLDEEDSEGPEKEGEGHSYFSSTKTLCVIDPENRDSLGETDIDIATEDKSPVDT
Chain of Cytochrome P450 3A4 (Homo sapiens) (P08684 whole entry, looked up): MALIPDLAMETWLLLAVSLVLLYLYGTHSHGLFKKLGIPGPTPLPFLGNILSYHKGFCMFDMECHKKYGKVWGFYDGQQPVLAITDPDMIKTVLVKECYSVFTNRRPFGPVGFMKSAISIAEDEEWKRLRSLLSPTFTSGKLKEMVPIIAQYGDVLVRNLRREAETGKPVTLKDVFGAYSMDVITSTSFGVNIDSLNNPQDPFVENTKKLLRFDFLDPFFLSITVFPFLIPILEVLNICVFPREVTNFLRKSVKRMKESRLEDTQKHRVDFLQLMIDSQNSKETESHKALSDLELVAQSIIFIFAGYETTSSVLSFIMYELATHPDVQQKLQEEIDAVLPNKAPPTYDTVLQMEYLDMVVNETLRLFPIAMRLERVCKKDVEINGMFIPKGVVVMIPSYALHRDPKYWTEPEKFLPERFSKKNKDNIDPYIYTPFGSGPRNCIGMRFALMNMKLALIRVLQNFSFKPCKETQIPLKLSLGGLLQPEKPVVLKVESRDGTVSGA
Chain of Cytochrome P450 2D6 (Homo sapiens) (P10635 whole entry, looked up): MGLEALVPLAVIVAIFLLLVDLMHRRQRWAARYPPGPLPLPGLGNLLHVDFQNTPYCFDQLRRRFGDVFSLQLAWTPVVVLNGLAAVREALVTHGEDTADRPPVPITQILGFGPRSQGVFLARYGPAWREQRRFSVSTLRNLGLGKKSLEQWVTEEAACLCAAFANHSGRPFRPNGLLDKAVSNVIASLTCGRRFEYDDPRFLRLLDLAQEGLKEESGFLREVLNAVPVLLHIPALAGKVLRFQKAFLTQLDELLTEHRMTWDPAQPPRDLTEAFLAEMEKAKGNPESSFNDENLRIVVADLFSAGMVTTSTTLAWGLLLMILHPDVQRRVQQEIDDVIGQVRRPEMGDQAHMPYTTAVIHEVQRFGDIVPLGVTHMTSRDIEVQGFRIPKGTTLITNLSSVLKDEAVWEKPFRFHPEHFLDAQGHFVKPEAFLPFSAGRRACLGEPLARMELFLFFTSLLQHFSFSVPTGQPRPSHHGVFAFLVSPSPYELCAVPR
Chain of Guanine nucleotide-binding protein G(i) subunit alpha-1 (Homo sapiens) (P63096 whole entry, looked up): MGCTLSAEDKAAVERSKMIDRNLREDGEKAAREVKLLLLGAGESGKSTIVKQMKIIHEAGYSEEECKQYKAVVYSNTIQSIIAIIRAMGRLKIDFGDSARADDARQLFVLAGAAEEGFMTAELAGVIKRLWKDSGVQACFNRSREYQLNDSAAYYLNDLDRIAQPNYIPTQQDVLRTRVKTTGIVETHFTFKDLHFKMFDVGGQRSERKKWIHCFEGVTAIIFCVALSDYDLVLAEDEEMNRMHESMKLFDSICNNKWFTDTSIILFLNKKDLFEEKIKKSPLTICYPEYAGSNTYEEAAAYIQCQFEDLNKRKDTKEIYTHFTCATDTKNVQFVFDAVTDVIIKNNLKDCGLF
Chain of Cytochrome P450 2C9 (Homo sapiens) (P11712 whole entry, looked up): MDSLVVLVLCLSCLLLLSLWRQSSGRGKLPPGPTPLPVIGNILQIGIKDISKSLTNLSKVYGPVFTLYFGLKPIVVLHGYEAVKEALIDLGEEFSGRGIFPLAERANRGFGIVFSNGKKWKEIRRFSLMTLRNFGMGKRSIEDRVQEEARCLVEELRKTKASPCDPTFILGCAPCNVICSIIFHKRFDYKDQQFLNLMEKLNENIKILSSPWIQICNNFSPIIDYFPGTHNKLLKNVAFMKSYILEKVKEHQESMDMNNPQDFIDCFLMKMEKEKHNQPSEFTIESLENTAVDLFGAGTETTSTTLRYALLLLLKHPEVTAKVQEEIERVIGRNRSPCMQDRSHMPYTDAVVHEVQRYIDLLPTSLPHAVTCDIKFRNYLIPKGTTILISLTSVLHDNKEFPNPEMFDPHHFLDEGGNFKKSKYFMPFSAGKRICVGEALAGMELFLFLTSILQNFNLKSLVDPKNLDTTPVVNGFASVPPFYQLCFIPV

O=c1ccc2ccccc2o1
inactive: [1] | [2] | [3] | [4] | [5] | [6] | [7] | [8] | [9] | [10] | [11] | [12] | [13]

CC(C)(Oc1ccc(Cl)cc1)C(=O)O
inactive: [14] | [13]

CN(C(=O)CN(CCO)CC(=O)N(C)C(C)(C)Cc1ccccc1)C(C)(C)Cc1ccccc1
inactive: [14] | [15] | [13]
active: [16] 3.16 µM

CC(=O)Oc1ccc(C(c2ccc(OC(C)=O)cc2)c2ccccn2)cc1
inactive: [1] | [2] | [3] | [4] | [5] | [6] | [7] | [8] | [9] | [10] | [11] | [15] | [13]

CCN(CC)C(=O)N1CCN(C)CC1
inactive: [14] | [12] | [13]

CC(=O)N(O)CCCCCNC(=O)CCC(=O)N(O)CCCCCNC(=O)CCC(=O)N(O)CCCCCN
inactive: [14] | [12] | [13]

CCCC1O[C@@H]2C[C@H]3[C@@H]4CCC5=CC(=O)C=C[C@]5(C)[C@H]4[C@@H](O)C[C@]3(C)[C@]2(C(=O)CO)O1 (some centres undefined)
inactive: [17] | [15]

COc1ccc(CCN2CCC(Nc3nc4ccccc4n3Cc3ccc(F)cc3)CC2)cc1
active: [16] 7.94 µM
inactive: [18] | [15] | [13]

Cc1cc(=O)n(-c2ccccc2)n1C
inactive: [14] | [13]

Oc1c(I)cc(I)c2cccnc12
inactive: [12] | [13]

OCc1ccccc1O
inactive: [12] | [13]

c1ccc(-c2ccc(C(c3ccccc3)n3ccnc3)cc2)cc1 (centres undefined)
inactive: [13]

O=C1OCCN1/N=C/c1ccc([N+](=O)[O-])o1
inactive: [13]

CCN(CCCc1ccccc1)CCCc1ccccc1
inactive: [12] | [13]
